The panel holds about 83,000 compounds, 20% with a hit somewhere; the sample as a whole holds those more often.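 Compound tested at a single concentration for 48 hours in 96-well plates; a percent growth value below 10 was scored as active.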 Unmarked numbers belong to inactive results. Calls of active or inactive are those of the source.

Data on eight compounds can be found in PubChem BioAssay (NCI).

Holding throughout (experiment): NCI-60 one-dose screen, 48 h (100 = growth as untreated, 0 = no growth, -100 = all killed)
One assay relates to K-562 leukemia. To be noted: 10 µM unless noted.
The test system of the next assay is MALME-3M melanoma. The note with it: 10 µM unless noted.
The test system of the next assay is MDA-MB-231 breast. The note with it: 10 µM unless noted.
The next assay deals with RXF 393 renal. To be noted: 10 µM unless noted.
A further assay relates to SF-268 CNS. The note with it: 10 µM unless noted.
For the next assay, the system named is SF-295 CNS. To be noted: 10 µM unless noted.
The subject of a further assay is SF-539 CNS. To be noted: 10 µM unless noted.
Another assay has as its system UACC-257 melanoma. The note with it: 10 µM unless noted.
Another assay deals with M14 melanoma. To be noted: 10 µM unless noted.
The next assay concerns HCT-15 colon. To be noted: 10 µM unless noted.
A further assay concerns HT29 colon. The note with it: 10 µM unless noted.
The next assay has as its system SNB-75 CNS. The note with it: 10 µM unless noted.
The subject of the next assay is SNB-19 CNS. To be noted: 10 µM unless noted.
A further assay deals with U251 CNS. To be noted: 10 µM unless noted.
For another assay, the system named is PC-3 prostate. The note with it: 10 µM unless noted.
The subject of a further assay is SK-MEL-5 melanoma. To be noted: 10 µM unless noted.
The test system of another assay is UACC-62 melanoma. The note with it: 10 µM unless noted.
The next assay concerns LOX IMVI melanoma. To be noted: 10 µM unless noted.
The next assay relates to SK-MEL-28 melanoma. To be noted: 10 µM.
Another assay relates to SK-MEL-2 melanoma. The note with it: 10 µM unless noted.

Turning to `CCCCCCCCCCCCCCn1cc(C2=C(c3coc4ccc(OC)cc34)C(=O)NC2=O)c2ccccc21`, the growth in the assay with K-562 leukemia is 121%; in the assay on MALME-3M melanoma, 107%; in the assay with MDA-MB-231 breast, 111%; in the assay on RXF 393 renal, 108%; in the assay on SF-268 CNS, 98.8%; with SF-295 CNS, 97.2%. The growth in the assay with SF-539 CNS was 103%; with UACC-257 melanoma it was 96.8%; with M14 melanoma, 98.7%; in the assay with HCT-15 colon, 88.1%; in the assay on HT29 colon, 77.1%; in the assay on SNB-75 CNS it was 80.6%. The growth with SNB-19 CNS is 101%; in the assay with U251 CNS, 97.9%; in the assay on PC-3 prostate it was 109%; in the assay on SK-MEL-5 melanoma, 107%; with UACC-62 melanoma, 95.9%; with LOX IMVI melanoma, 101%. Besides, the growth was 101% in the assay with SK-MEL-28 melanoma and 104% in the assay on SK-MEL-2 melanoma.
Consider `COc1cccc(C(=O)NC(c2ccc(C)cc2)c2cc(Cl)c3cccnc3c2O)c1` (stereo not given), for which the growth is 7.41% (active) in the assay with K-562 leukemia; -1.84% (active) in the assay on MALME-3M melanoma; 31.2% in the assay on MDA-MB-231 breast; 9.4% (active) with RXF 393 renal; 6.71% (active) with SF-268 CNS; -0.279% (active) in the assay with SF-295 CNS. For the same compound, the growth in the assay on SF-539 CNS was 1.97% (active); in the assay on UACC-257 melanoma it was -7.2% (active); in the assay with M14 melanoma, -13.9% (active); in the assay with HCT-15 colon, 28.1%; in the assay with HT29 colon it was 24.1%; with SNB-75 CNS it was 28.8%. Besides, the growth was 12.5% in the assay on SNB-19 CNS; 3.81% (active) in the assay with U251 CNS; 22.8% with PC-3 prostate; -56.8% (active) in the assay with SK-MEL-5 melanoma; -20% (active) in the assay with UACC-62 melanoma; 6.79% (active) with LOX IMVI melanoma. Besides, the growth is 44% with SK-MEL-28 melanoma and 22.8% with SK-MEL-2 melanoma.
`Cc1cccc2c(=O)c3c(sc12)c(NCCCNCCO)nc1ccccc13`: the growth with K-562 leukemia is -51.3% (active); in the assay on MALME-3M melanoma it was 26.9%; in the assay with MDA-MB-231 breast, -1.61% (active); in the assay on RXF 393 renal, 43.3%; in the assay on SF-268 CNS it was 52.1%; in the assay on SF-295 CNS, 74.7%. Moreover, the growth in the assay on SF-539 CNS was 59.4%; in the assay with UACC-257 melanoma, 91.6%; in the assay on M14 melanoma it was 35.1%; in the assay with HCT-15 colon it was 0.41% (active); in the assay on HT29 colon, -24.1% (active); in the assay with SNB-75 CNS it was 23.8%. The growth with SNB-19 CNS is 64.7%; in the assay with U251 CNS it was 28.7%; in the assay on PC-3 prostate, 43.6%; in the assay with SK-MEL-5 melanoma it was 59%; with UACC-62 melanoma, 60.2%; in the assay on LOX IMVI melanoma, -88.2% (active). In addition, the growth is 32.9% in the assay with SK-MEL-28 melanoma and 91.2% in the assay on SK-MEL-2 melanoma.
Regarding `CC(=O)c1ccc2oc(=O)n(Cc3ccc(C#N)cc3)c(=O)c2c1`, the growth in the assay with K-562 leukemia was 117%; with MALME-3M melanoma, 96.9%; with MDA-MB-231 breast it was 107%; in the assay with RXF 393 renal, 114%; in the assay with SF-268 CNS, 99.1%; in the assay on SF-295 CNS it was 99.1%. Moreover, the growth with SF-539 CNS is 96.8%; in the assay on UACC-257 melanoma, 108%; in the assay on M14 melanoma it was 108%; in the assay with HCT-15 colon it was 98.9%; with HT29 colon, 112%; with SNB-75 CNS, 87.3%. Also, the growth was 104% in the assay with SNB-19 CNS; 105% with U251 CNS; 97.5% in the assay with PC-3 prostate; 105% in the assay with SK-MEL-5 melanoma; 97.9% with UACC-62 melanoma; 97.8% in the assay with LOX IMVI melanoma. Moreover, the growth in the assay on SK-MEL-28 melanoma is 104%; with SK-MEL-2 melanoma it was 101%.
Take `CCOc1ccc2c(c1)CN(Cc1ccc(Cl)cc1)CO2`: the growth was 57.2% in the assay on K-562 leukemia; 30.1% with MALME-3M melanoma; 35.2% with MDA-MB-231 breast; -3.87% (active) in the assay with RXF 393 renal; 24.9% in the assay on SF-268 CNS; -7.02% (active) in the assay with SF-295 CNS. Further, the growth in the assay with SF-539 CNS is 1.31% (active); with UACC-257 melanoma it was 70.9%; in the assay on M14 melanoma, 55.6%; with HCT-15 colon, 70%; in the assay with HT29 colon, 57.3%; in the assay on SNB-75 CNS, -39.4% (active). Moreover, the growth was 18.1% in the assay with SNB-19 CNS; 25.4% in the assay with U251 CNS; 49.1% with PC-3 prostate; 74.1% in the assay with SK-MEL-5 melanoma; 62.4% in the assay on UACC-62 melanoma; 35.2% in the assay with LOX IMVI melanoma. For the same compound, the growth in the assay with SK-MEL-28 melanoma is 41.9%; in the assay with SK-MEL-2 melanoma it was 50.4%.
For the compound `COc1cc(/C(C#N)=C/c2nc3c(N4CCOCC4)nc(Cl)nc3n2C)cc(OC)c1OC`, the growth in the assay with K-562 leukemia was 4.64% (active); in the assay on MALME-3M melanoma it was 34.8%; with MDA-MB-231 breast, 9.11% (active); with RXF 393 renal it was 25.7%; in the assay on SF-268 CNS it was 17.2%; in the assay on SF-295 CNS, -15% (active). For the same compound, the growth was -23.7% (active) with SF-539 CNS; 66.2% in the assay on UACC-257 melanoma; 10.8% with M14 melanoma; 8.94% (active) with HCT-15 colon; 9.95% (active) with HT29 colon; -9.92% (active) in the assay on SNB-75 CNS. In addition, the growth with SNB-19 CNS was 17.7%; in the assay with U251 CNS it was 8.74% (active); in the assay with PC-3 prostate, 10.6%; in the assay on SK-MEL-5 melanoma, -38.3% (active); in the assay with UACC-62 melanoma, 2.78% (active); in the assay on LOX IMVI melanoma, 8.21% (active). Besides, the figures for the growth with SK-MEL-28 melanoma and in the assay with SK-MEL-2 melanoma were 46% and 57.3%, respectively.
For the compound `O=C(/C=C/c1ccc(Cl)cc1)c1ccc(Nc2nc(NCCO)nc(N3CCOCC3)n2)cc1`, the growth is 44.5% with K-562 leukemia; 99.5% with MALME-3M melanoma; 84.3% in the assay on MDA-MB-231 breast; 71.3% in the assay with RXF 393 renal; 82% in the assay with SF-268 CNS; 94.5% with SF-295 CNS. The growth with SF-539 CNS is 90.4%; in the assay with UACC-257 melanoma, 101%; in the assay with M14 melanoma it was 105%; in the assay on HCT-15 colon, 44.8%; in the assay with HT29 colon, 42.2%; in the assay with SNB-75 CNS it was 64.6%. Also, the growth with SNB-19 CNS is 91.9%; in the assay with U251 CNS, 46.1%; in the assay on PC-3 prostate, 77.1%; in the assay on SK-MEL-5 melanoma, 79.4%; in the assay on UACC-62 melanoma, 69%; with LOX IMVI melanoma, 68%. The figures for the growth in the assay with SK-MEL-28 melanoma and in the assay on SK-MEL-2 melanoma were 94.7% and 109%, respectively.
For `O=c1c(-c2nc3ccccc3[nH]2)cc2ccccc2n1Cc1cn(Cc2ccc(N3CCOCC3)cc2)nn1`, the growth in the assay with K-562 leukemia was 100%; with MALME-3M melanoma, 64.2%; in the assay on MDA-MB-231 breast, 71.5%; in the assay with RXF 393 renal, 35.7%; with SF-268 CNS, 22.6%; in the assay on SF-295 CNS it was 95.4%. Also, the growth is 52.6% in the assay on SF-539 CNS; 78.7% in the assay with UACC-257 melanoma; 80.1% in the assay with M14 melanoma; 78.6% with HCT-15 colon; 56.3% in the assay with HT29 colon; 5.39% (active) in the assay on SNB-75 CNS. For the same compound, the growth in the assay on SNB-19 CNS is 48%; in the assay with U251 CNS, 64.3%; in the assay on PC-3 prostate, 65.9%; in the assay on SK-MEL-5 melanoma, 71.9%; with UACC-62 melanoma, 79.2%; in the assay with LOX IMVI melanoma, 78.7%. The growth in the assay on SK-MEL-28 melanoma is 76.2%; in the assay on SK-MEL-2 melanoma it was 86.9%.
